In PubChem BioAssay AID1159580 (chemical genetic matrix, 2015):
Screen size: about 5,500 compounds; about 2,000 (36%) were called active. Roughly 18% stayed inconclusive and do not appear here. No stated cut-off is given here; in the data, active means normalized growth mostly below about 0.91 (no sharp cut-off); inconclusive means no clear call, values can overlap the other calls; inactive means mostly above about 0.92. The list shows a part of the results.

Test: chemical genetic growth profiling, strain panel (AID 1159580);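 further: tested at 20 µM; growth read once vehicle control cultures reached saturation at 30 °C; 1 = growth at the plate median or of vehicle wells; lower values mean less growth of the strain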
Details: S. cerevisiae deletion strains, growth OD

Measured: normalized growth

Cc1ccc2c(c1)C(N1CCN(C)CC1)=Nc1cccnc1N2
inactive: locus YAL040C, strain CLN3, active compounds read low 0.99 | locus YCL061C, strain MRC1 (second series), active compounds read low 0.989 | locus YDR150W, strain NUM1, active compounds read low 0.986 | locus YDR363W, strain ESC2, active compounds read low 1.02 | locus YER002W, strain NOP16, active compounds read low 1 | locus YGR078C, strain PAC10, active compounds read low 0.983 | locus YJR075W, strain HOC1, active compounds read low 1 | locus YMR263W, strain SAP30, active compounds read low 0.982 | locus YNL128W, strain TEP1, active compounds read low 1.09 | locus YNL153C, strain GIM3, active compounds read low 0.998 | locus YNL175C, strain NOP13, active compounds read low 0.997 | locus YNL197C, strain WHI3, active compounds read low 0.988 | locus YNL224C, strain SQS1, active compounds read low 1.01 | locus YNL322C, strain KRE1, active compounds read low 0.988 | locus YOR083W, strain WHI5 (second series), active compounds read low 0.991
